Measured values published in PubChem BioAssay AID1053122 (Broad Institute, 2014).
Entries with a potency or affinity are not part of this list. Calls of active or inactive are those of the source.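 Rule for the calls: active = CTGF level falls with dose and the fitted half-maximal dose is at most twice the top valid dose; inconclusive = flat fit with 30 to 70% drop, or a poor fit; inactive = the rest.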

Assay: YAP1 pathway inhibition via CTGF transcript levels, dose response, cell-based, DLD1 colon cancer, RT-qPCR, cherry-pick (AID 1053122)
Conditions: DLD1 CTGF mRNA (YAP1 pathway), 24 h; series mostly up to 26 µM

outcome, inactive:
CS(=O)(=O)N1CC(=O)N2[C@H](C1)[C@@H](c1ccc(C#Cc3ccc(F)cc3)cc1)[C@@H]2CO
C[C@H]1CC=CC[C@@H](c2ccc(F)cc2)NC(=O)[C@H](Cc2ccccc2)N(C)C(=O)c2ccccc2O1 (mixture of isomers)
CC(C)(C)[S@](=O)N1Cc2cc(C(=O)NCc3ccccn3)nc(-c3cccc(-c4ccccc4F)c3)c2[C@@H]1CCO
COc1ccc2c3c(n(C)c2c1)[C@H](CO)N(S(C)(=O)=O)CC31CCN(C(=O)Nc2cccc(F)c2)CC1
Cc1cccc(-c2ccc([C@@H]3[C@@H](CO)N4CCCCN(S(=O)(=O)c5ccccc5F)C[C@@H]34)cc2)c1
C[C@@H]1CN([C@@H](C)CO)C(=O)c2cc(C#Cc3ccccc3)cnc2O[C@@H]1CN(C)C(=O)c1ccccc1
O=S(=O)(Cc1ccccc1)N1CC2(C1)[C@H](c1ccccc1)[C@H](CO)N2CC1CCCC1
C[C@@H]1CN([C@@H](C)CO)C(=O)CCCn2nncc2CO[C@@H]1CN(C)C(=O)c1cc(-c2ccccc2)on1
CC(C)(C)S(=O)N1Cc2cc(C(=O)NCc3ccc4c(c3)OCO4)nc(-c3cccc(-c4cccc(F)c4)c3)c2[C@@H]1CCO (some centres undefined)
